The source of these data is PubChem BioAssay (NCI).

A short description of assay [1]: NCI Yeast Anticancer Drug Screen. Data for the rad50 strain (AID 155).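 Note: 0% = growth of vehicle-only cultures of the same strain.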 To be noted: S. cerevisiae rad50 strain growth inhibition; at 50.0 µM; hits give high values. An outline of the steps:
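Inhibition values express reduced yeast growth in compound-treated cultures relative to vehicle-treated controls.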

A short description of assay [2]: NCI Yeast Anticancer Drug Screen. Data for the mec2-1 strain (AID 157). The conditions noted are these: S. cerevisiae mec2-1 strain, at 50.0 µM, hits give high values. An outline of the steps:
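Each compound was tested on mec2-1 yeast, a strain altered in DNA damage repair or cell cycle control. Growth inhibition is reported relative to vehicle.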

The nature of assay [3]: NCI Yeast Anticancer Drug Screen. Data for the sgs1 mgt1 strain (AID 161).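 Note: 0% = growth of cultures given vehicle only.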 To be noted: S. cerevisiae sgs1 mgt1 strain, at 50.0 µM, hits give high values. An outline of the steps:
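Inhibition of yeast growth, normalised to vehicle-treated controls, is reported for a strain bearing genetic alterations in DNA damage repair.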

Assay [4] can be described thus: NCI Yeast Anticancer Drug Screen. Data for the cln2 rad14 strain (AID 165).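 Note: 0% = growth equal to vehicle treated cultures.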 The conditions noted are these: S. cerevisiae cln2 rad14 strain, at 50.0 µM, hits give high values. An outline of the steps: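 Test compounds were added to cln2 rad14 yeast cultures; inhibition of growth was then determined by comparison with vehicle treatment.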
A short description of assay [5]: NCI Yeast Anticancer Drug Screen. Data for the bub3 strain (AID 167). The conditions noted are these: S. cerevisiae bub3 mutant strain, at 50.0 µM, hits give high values. In outline:
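Steps: expose the mutant yeast strain to compound; grow alongside vehicle-treated cultures; measure growth; express inhibition against the vehicle cultures.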

Assay [6] in a line: NCI Yeast Anticancer Drug Screen. Data for the mlh1 rad18 strain (AID 175). The conditions noted are these: S. cerevisiae mlh1 rad18 strain growth inhibition; at 50.0 µM; hits give high values. An outline of the steps:
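Inhibition values reflect reduced growth of mutant yeast versus vehicle-treated controls following compound exposure; the mutations affect DNA damage repair.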

About 79,000 compounds went through this panel and 15% of them were active in at least one assay; those are over-represented in the sample as a whole. A number with no mark means an inactive call. The source made the active and inactive calls. Cut-off read from the data, not from the text of the source: active = growth inhibition above about 70%; inactive = the rest.

Regarding `N#C/C(=C(\O)C(=O)O)c1ccc(-c2cccc3ccccc23)cc1`, the growth inhibition in assay [1] was 29.6%; in assay [2], 0.6%; in assay [3] it was -17.9%; in assay [4], 1.9%; in assay [5] it was 16.7%; in assay [6], 26.9%.
`COc1cccc(N2C(=O)CC(=P(c3ccccc3)(c3ccccc3)c3ccccc3)C2=O)c1`: the growth inhibition was 40% in assay [1]; 20.6% in assay [2]; 23.9% in assay [3]; -21.7% in assay [4]; -7.9% in assay [5]; 13.4% in assay [6].
For the compound `N=C(N)c1ccc(N=Nc2ccc(N)cc2N)cc1`, the growth inhibition in assay [1] was 7.4%; in assay [2], -3.75%; in assay [3], -7.45%; in assay [4] it was 12.8%; in assay [5], -5.25%; in assay [6] it was -0.4%.
Consider `COC(=O)c1ccccc1C1CN=NC12Cc1cccc(C)c1C2=O` (stereo not given), for which the growth inhibition was 26.6% in assay [1]; 20.2% in assay [2]; 64.8% in assay [3]; 43.1% in assay [4]; 28.9% in assay [5]; 52.6% in assay [6].
As to `CCCCCCCCCCCCS(=O)(=O)CCC(=O)c1ccco1`, the growth inhibition is 29.4% in assay [1]; 20.1% in assay [2]; -6.8% in assay [3]; 9.3% in assay [4]; 6.55% in assay [5]; 7.6% in assay [6].
On to `CC1(C)OC2OC(C(O)COC(=O)c3ccccc3)C(Cl)C2O1` (stereo not given), for which the growth inhibition in assay [1] is 26.6%; in assay [2] it was 8.35%; in assay [3], -1.6%; in assay [4] it was -5.5%; in assay [5] it was 14.2%; in assay [6], 39.3%.
Take `CCN(CC)CCNC(=O)c1ccccc1NC(=O)C(=O)Nc1ccccc1C(=O)NCCN(CC)CC`: the growth inhibition is -46.9% in assay [1]; -13.2% in assay [2]; -55.2% in assay [3]; -5.15% in assay [4]; -60.3% in assay [5]; -41.6% in assay [6].
On to `[Fe+2].[Fe+2].c1ccc2c(c1)-c1nc-2nc2[n-]c(nc3nc(nc4[n-]c(n1)c1ccccc41)-c1ccccc1-3)c1cc3c4nc5nc(nc6[n-]c(nc7nc(nc([n-]4)c3cc21)-c1ccccc1-7)c1ccccc61)-c1ccccc1-5`, for which the growth inhibition in assay [1] is -5.95%; in assay [2], -18.9%; in assay [3], -14.2%; in assay [4] it was -23%; in assay [5], 6.75%; in assay [6], 2.35%.
In the case of `O=C(NC(=S)Nc1cccc2ccccc12)c1ccccc1F`, the growth inhibition in assay [1] was 30.9%; in assay [2] it was 15.1%; in assay [3], 37.1%; in assay [4], 5.3%; in assay [5] it was 44%; in assay [6] it was 28.4%.
Turning to `O=[N+]([O-])c1ccc(-c2ccccc2-c2ccccc2)cc1`, the growth inhibition in assay [1] is 3.9%; in assay [2], -2.8%; in assay [3] it was 8.25%; in assay [4], -38.1%; in assay [5], 3.5%; in assay [6], -22.9%.
`COc1cc(C(C)C)c(Oc2c(C)c(OC)cc(C(C)C)c2O)cc1C` (tested in a mixture with another compound): the growth inhibition in assay [1] is -7.5%; in assay [2] it was -21.4%; in assay [3] it was -9.6%; in assay [4], -11.1%; in assay [5], 7.9%; in assay [6] it was 7.4%.
On to `COc1ccc(N/N=C(/c2ccccc2)c2noc(-c3ccccc3)n2)cc1`, for which the growth inhibition in assay [1] is 79.5% (active); in assay [2], 92.2% (active); in assay [3], 88.8% (active); in assay [4], 89.3% (active); in assay [5] it was 94.1% (active); in assay [6] it was 92.6% (active).
`CN(Cc1cnc2nc(N)nc(N)c2n1)c1ccc(C(=O)NC(CCC(=O)NC(CCC(=O)NC(CCC(=O)NC(CCC(=O)O)C(=O)O)C(=O)O)C(=O)O)C(=O)O)cc1` (stereo not given): the growth inhibition in assay [1] is 42.8%; in assay [2], -19.8%; in assay [3], -35.9%; in assay [4] it was -26.1%; in assay [5], -41.6%; in assay [6], -12.5%.
As to `CCOP(=O)(OCC)/C(C#N)=C/c1cc(OC)ccc1OC`, the growth inhibition in assay [1] was 28.4%; in assay [2] it was -4.75%; in assay [3], -2.65%; in assay [4], -8.9%; in assay [5], -13.4%; in assay [6], 11.8%.
Take `Cc1cc(N(CCC#N)CCC#N)ccc1/C=C/C(=O)Nc1cccc(Cl)c1`: the growth inhibition in assay [1] was 8.95%; in assay [2] it was 4.6%; in assay [3], 3.55%; in assay [4], 13.2%; in assay [5] it was 27.4%; in assay [6], 7.65%.
Turning to `Cc1c(CCCl)c(Cl)n2c(nc3ccccc32)c1C#N`, the growth inhibition in assay [1] was 38.7%; in assay [2] it was 20.8%; in assay [3], 39.4%; in assay [4], 32.5%; in assay [5], 22.8%; in assay [6] it was 57.1%.
With `CC(C)CCC(C)c1ccncc1` (stereo not given), the growth inhibition in assay [1] was 11.7%; in assay [2], 0.4%; in assay [3], -7.05%; in assay [4], -6.5%; in assay [5] it was 3.35%; in assay [6], 0.45%.
In the case of `CCN(CC)C(=O)C1C(C=C(C)C)C1(C)C` (stereo not given), the growth inhibition in assay [1] was 6.95%; in assay [2], 20.4%; in assay [3], 12.2%; in assay [4] it was 5.3%; in assay [5], -10.1%; in assay [6], 7.55%.
On to `Oc1ccc([C@H]2Oc3c(c(O)cc4c3C3c5c(O)cc(O)cc5OC(c5ccc(O)cc5)(O4)[C@H]3O)CC2O)cc1` (stereo not given in full), for which the growth inhibition is 1.85% in assay [1]; -4.6% in assay [2]; -20.9% in assay [3]; -4.65% in assay [4]; -7% in assay [5]; -5.75% in assay [6].
On to `CNC(=O)OCc1c(COC(=O)NC)c(C)n(-c2ccc(F)cc2)c1C`, for which the growth inhibition is 30.1% in assay [1]; 14.8% in assay [2]; 4.55% in assay [3]; 0.5% in assay [4]; 50.3% in assay [5]; -12.2% in assay [6].
